# Data: PubChem BioAssay (NCATS)
# Several values for one entry are separate records, joined by “and”; a condition that tells them apart may be missing. Equal entries are not always repeated. Entries with a potency or affinity are not part of this list. A number with no mark means an inactive call. No rule for the calls is given here.
# Conditions: Ebola virus entry assay, green fluorescence channel
# Also: 0% is about no effect.
row,Structure (SMILES),efficacy
1,O=c1[nH]cnc2c1ncn2[C@H]1CC[C@@H](CO)O1,-19.1%
2,CCN(CC)C(=S)SSC(=S)N(CC)CC,-47.8%
3,Cc1ccc(S(=O)(=O)N[C@@H](CCCCN)C(=O)CCl)cc1,32.6%
4,Cc1nc(N)nc(N)c1-c1ccc(Cl)c(Cl)c1,-23%
5,CC[C@@H](CO)NC(=O)[C@@H]1C=C2c3cccc4[nH]cc(c34)C[C@H]2N(C)C1,-16.2%
6,CC[C@@H](CO)NC(=O)[C@@H]1C=C2c3cccc4c3c(cn4C)C[C@H]2N(C)C1,9.51%
7,CC(C)OC(=O)C(C)(C)Oc1ccc(C(=O)c2ccc(Cl)cc2)cc1,75.8%
8,COC(=O)C1=C(C)NC(C)=C(C(=O)OC(C)C)C1c1cccc2nonc12 (configuration not stated),-20.5%
9,NC(=O)c1cn(Cc2c(F)cccc2F)nn1,-11.2%
10,CC(C)NCC(O)COc1cccc2[nH]ccc12 (configuration not stated),-19.5%
11,CNCCC(Oc1ccc(C(F)(F)F)cc1)c1ccccc1 (configuration not stated),-180%
12,CC1(C)NC(=O)N(c2ccc([N+](=O)[O-])c(C(F)(F)F)c2)C1=O,16.8%
13,CCCCc1nc(Cl)c(CO)n1Cc1ccc(-c2ccccc2-c2nn[nH]n2)cc1,-25.2%
14,Cc1ccccc1C(=O)Nc1ccc(C(=O)N2CCCC(O)c3cc(Cl)ccc32)c(C)c1 (configuration not stated),54.1%
15,CCN1/C(=C/C=C/c2sc3ccccc3[n+]2CC)Sc2ccccc21,26.7%
16,O=C1CCC(N2C(=O)c3ccccc3C2=O)C(=O)N1 (configuration not stated),-16.4%
17,Cc1ncc([N+](=O)[O-])n1CCO,-56.3%
18,CC1=C(C(=O)O)N2C(=O)[C@@H](NC(=O)[C@H](N)c3ccc(O)cc3)[C@H]2SC1,-8.88%
19,Cc1ccc(S(=O)(=O)NC(=O)NN2CCCCCC2)cc1,-42.6%

row,Structure (SMILES),efficacy
1,CC(C)c1nc(CN(C)C(=O)N[C@H](C(=O)N[C@@H](Cc2ccccc2)C[C@H](O)[C@H](Cc2ccccc2)NC(=O)OCc2cncs2)C(C)C)cs1,31.8%
2,c1ccc(C2CC2)c(OCC2=NCCN2)c1,46.8%
3,CC1=NS(=O)(=O)c2cc(Cl)ccc2N1,-18.7%
4,Cn1cc[nH]c1=S,-16%
5,Cc1ccc2c(n1)Oc1ccc(C(C)C(=O)OCC(=O)N(C)C)cc1C2 (configuration not stated),-14% and -11.2%
6,COc1ccccc1OCCNCC(O)COc1cccc2[nH]c3ccccc3c12 (configuration not stated),67.7%
7,CCOC(=O)[C@H](CCc1ccccc1)N[C@@H](C)C(=O)N1Cc2ccccc2C[C@H]1C(=O)O,30.9%
8,COc1ccc(OC)c(C(O)CNC(=O)CN)c1 (configuration not stated),13.6%
9,O=C(CCCN1CCC(O)(c2ccc(Cl)cc2)CC1)c1ccc(F)cc1,61.7%
10,Cc1[nH]cnc1CN1CCc2c(c3ccccc3n2C)C1=O,-10.6%
11,CCCCc1oc2ccccc2c1C(=O)c1cc(I)c(OCCN(CC)CC)c(I)c1,105%
12,O=C1C(=O)c2ccccc2C(O)=C1C1CCC(c2ccc(Cl)cc2)CC1 (configuration not stated),18.6%
13,N=c1nc(N2CCCCC2)cc(N)n1O,-16.3%
14,O=c1[nH]cc(F)c(=O)[nH]1,26.1%
15,CN[C@H]1CC[C@@H](c2ccc(Cl)c(Cl)c2)c2ccccc21,-213%
16,CCOC(=O)[C@H](CCc1ccccc1)N[C@@H](C)C(=O)N1[C@H](C(=O)O)C[C@@H]2CCC[C@@H]21,-29.2%
17,Clc1ccc(CCC(Cn2ccnc2)Sc2c(Cl)cccc2Cl)cc1 (configuration not stated),-22%
18,CCC[C@H](N[C@@H](C)C(=O)N1[C@H](C(=O)O)C[C@@H]2CCCC[C@@H]21)C(=O)OCC,-25%
